# Assay results reported in PubChem BioAssay.
# The source made the active and inactive calls.
# Columns and labels:
# [1] = small molecules captured by biotinylated probe aFSTL3 – biochemical, small-molecule microarray, fluorescence 635/667, stem cell growth factor project, primary screen (AID 1064); conditions: higher = more signal;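 further: measures binding of the biotinylated anti-FSTL3 antibody to printed compounds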
# [2] = binders from COS7 lysate, DM2A8 probe, primary screen, torsin A project, cell lysate, small-molecule microarray, fluorescence 635/667 (AID 1065); conditions: higher = more signal, COS7 lysate expressing mutant human TOR1A
# [3] = small molecules captured by biotinylated probe aFGF2 – biochemical, small-molecule microarray, fluorescence 635/667, stem cell growth factor project, primary screen (AID 1067); conditions: higher = more signal;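 further: measures binding of biotinylated aFGF2 protein to printed compounds on slides; z-score merges feature fluorescence and signal-to-noise across triplicate slides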
# [4] = small molecules captured by biotinylated probe aFGF10 – biochemical, small-molecule microarray, fluorescence 635/667, stem cell growth factor project, primary screen (AID 1071); conditions: higher = more signal;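 further: score merges 667 nm spot intensity and signal to noise from triplicate slides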
# [5] = biological target: Neurogenic locus notch homolog protein 2 (Homo sapiens) (UniProt Q04721); experiment: small molecules binding Notch2 protein – biochemical, small-molecule microarray, 635 nm fluorescence, stem cell growth factors, primary screen (AID 1073); conditions: higher = more signal
# [6] = biological target: Pro-neuregulin-1, membrane-bound isoform (Homo sapiens) (UniProt Q02297); experiment: small molecules binding neuregulin-1 protein – biochemical, small-molecule microarray, fluorescence 635/667, psychiatric disease protein project, primary screen (AID 1075); conditions: NRG1 binding, 635 nm fluorescence, higher = more signal;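 further: score combines 667 nm spot fluorescence with signal to noise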
# [7] = tested on: Neuregulin-1 EGF-like domain; experiment: small molecules binding NRG1 EGF domain – biochemical, small-molecule microarray, 635 nm fluorescence, primary screen (AID 1081); conditions: higher = more signal;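 further: binding of the protein to compounds printed on small-molecule microarray slides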
# [8] = FRG1 expression reporter modulators in myotubes – cell-based, C2C12 myotubes, firefly/Renilla luciferase, luminescence, FRG1 inhibition for FSHD, primary screen (AID 1084); conditions: FRG1 promoter luciferase, higher = more signal, called active from +8 up or from −8 down
# [9] = small molecules captured by biotinylated probe aFST – biochemical, small-molecule microarray, fluorescence 635/667, stem cell growth factor project, primary screen (AID 1086); conditions: higher = more signal;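 further: score merges 667 nm fluorescence with signal-to-noise of each printed compound spot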
# [10] = binders of probe aHhip on microarray, primary screen, stem cell growth factor project, biochemical, small-molecule microarray, fluorescence 635/667 (AID 1087); conditions: higher = more signal;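 further: score merges spot fluorescence at 667nm with spot signal to noise ratio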
# [11] = tested on: PRMT1 (protein arginine N-methyltransferase 1); experiment: small molecules binding arginine methyltransferase PRMT1 – biochemical, small-molecule microarray, 635 nm fluorescence, primary screen (AID 1088); conditions: higher = more signal;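 further: binding of Prmt1 protein to compounds spotted on small-molecule microarray slides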
# [12] = growth effects on S. cerevisiae YJM789 – YJM789 clinical isolate, OD600, 24 h, basal, primary screen (AID 1089); conditions: higher = more signal, called active from +8 up or from −8 down;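 further: growth of clinical yeast isolate S. cerevisiae YJM 789 seeded 1000 cells per well; test concentration not given here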
# [13] = S. pombe growth modifiers, basal conditions – strain 972, OD600, 24 h, no modulator, primary screen (AID 1090);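 further: basal condition with compound alone and no growth modifier present; test concentration not given here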; conditions: S. pombe 972 growth, higher = more signal, called active from +8 up or from −8 down
# [14] = budding yeast growth modifiers under rapamycin – strain BY4716, OD600, 96 h, primary screen (AID 1091); further: test concentration not given here; conditions: S. cerevisiae BY4716 + rapamycin, higher = more signal, called active from +8 up or from −8 down
# [15] = biological target: Torsin-1A-interacting protein 2 (Homo sapiens) (UniProt Q8NFQ8); experiment: small molecules binding lysate-expressed LULL1 – cell lysate, human LULL1 lysate, 635/667 nm fluorescence, primary screen (AID 1092); conditions: small-molecule microarray, hLULL1 lysate binding, 635 nm fluorescence; higher = more signal;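 further: probe is lysate of COS7 cells overexpressing human LULL1; score merges per-feature 667 nm fluorescence with signal-to-noise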
# [16] = optical density change of DRC41 E. coli – strain DRC41, OD650, 24 h, E. coli filamentation project, primary screen (AID 1093);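 further: MC1000 strain lacking acrAB efflux and sulA so SOS filamentation is blocked; test concentration not given here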; conditions: E. coli DRC41 growth, higher = more signal, called active from +8 up or from −8 down
# [17] = probe aLefty2 binding to arrayed compounds – biochemical, biotinylated probe, 635/667 nm fluorescence, primary screen (AID 1094); conditions: small-molecule microarray, higher = more signal;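 further: score merges spot fluorescence near 667 nm with spot signal-to-noise ratio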
# [18] = tested on: Noggin (protein binding on small-molecule microarray); experiment: small molecules binding Noggin protein – biochemical, 635/667 nm fluorescence, primary screen (AID 1095); conditions: 635 nm fluorescence, higher = more signal;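 further: score merges 667 nm feature fluorescence with signal to noise over triplicate slides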
# [19] = biological target: Neurogenic locus notch homolog protein 3 (Homo sapiens) (UniProt Q9UM47); experiment: small molecules binding NOTCH3 protein – biochemical, 635/667 nm fluorescence, primary screen (AID 1096); conditions: small-molecule microarray, 635 nm fluorescence, higher = more signal
# [20] = probe aEGFR binding to arrayed compounds – biochemical, biotinylated probe, 635/667 nm fluorescence, primary screen (AID 1097); conditions: small-molecule microarray, higher = more signal;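 further: probe is a biotinylated anti-EGFR antibody binding compounds printed on slides; score combines fluorescence near 667 nm and signal to noise of each spot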
# Sequence of Pro-neuregulin-1, membrane-bound isoform (Homo sapiens) (Q02297 whole entry, looked up, the tested form may be a part, canonical isoform): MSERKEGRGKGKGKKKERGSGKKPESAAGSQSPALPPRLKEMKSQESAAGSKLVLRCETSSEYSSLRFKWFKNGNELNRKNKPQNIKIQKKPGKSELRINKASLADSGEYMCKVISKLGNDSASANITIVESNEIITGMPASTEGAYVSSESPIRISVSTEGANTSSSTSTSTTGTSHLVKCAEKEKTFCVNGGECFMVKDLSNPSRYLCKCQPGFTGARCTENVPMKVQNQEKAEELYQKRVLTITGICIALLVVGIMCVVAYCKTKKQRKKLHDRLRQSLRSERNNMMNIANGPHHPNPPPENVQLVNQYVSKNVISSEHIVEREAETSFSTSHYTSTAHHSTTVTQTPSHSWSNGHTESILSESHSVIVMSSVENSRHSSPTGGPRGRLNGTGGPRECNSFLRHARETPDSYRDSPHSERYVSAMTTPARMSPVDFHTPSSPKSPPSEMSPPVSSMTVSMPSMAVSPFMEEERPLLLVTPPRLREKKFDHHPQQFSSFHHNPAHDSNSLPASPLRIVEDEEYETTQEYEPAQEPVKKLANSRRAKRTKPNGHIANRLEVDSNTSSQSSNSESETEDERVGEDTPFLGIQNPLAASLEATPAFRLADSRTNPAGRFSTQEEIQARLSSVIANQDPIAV
# Sequence of Neurogenic locus notch homolog protein 2 (Homo sapiens) (Q04721 whole entry, looked up, canonical isoform): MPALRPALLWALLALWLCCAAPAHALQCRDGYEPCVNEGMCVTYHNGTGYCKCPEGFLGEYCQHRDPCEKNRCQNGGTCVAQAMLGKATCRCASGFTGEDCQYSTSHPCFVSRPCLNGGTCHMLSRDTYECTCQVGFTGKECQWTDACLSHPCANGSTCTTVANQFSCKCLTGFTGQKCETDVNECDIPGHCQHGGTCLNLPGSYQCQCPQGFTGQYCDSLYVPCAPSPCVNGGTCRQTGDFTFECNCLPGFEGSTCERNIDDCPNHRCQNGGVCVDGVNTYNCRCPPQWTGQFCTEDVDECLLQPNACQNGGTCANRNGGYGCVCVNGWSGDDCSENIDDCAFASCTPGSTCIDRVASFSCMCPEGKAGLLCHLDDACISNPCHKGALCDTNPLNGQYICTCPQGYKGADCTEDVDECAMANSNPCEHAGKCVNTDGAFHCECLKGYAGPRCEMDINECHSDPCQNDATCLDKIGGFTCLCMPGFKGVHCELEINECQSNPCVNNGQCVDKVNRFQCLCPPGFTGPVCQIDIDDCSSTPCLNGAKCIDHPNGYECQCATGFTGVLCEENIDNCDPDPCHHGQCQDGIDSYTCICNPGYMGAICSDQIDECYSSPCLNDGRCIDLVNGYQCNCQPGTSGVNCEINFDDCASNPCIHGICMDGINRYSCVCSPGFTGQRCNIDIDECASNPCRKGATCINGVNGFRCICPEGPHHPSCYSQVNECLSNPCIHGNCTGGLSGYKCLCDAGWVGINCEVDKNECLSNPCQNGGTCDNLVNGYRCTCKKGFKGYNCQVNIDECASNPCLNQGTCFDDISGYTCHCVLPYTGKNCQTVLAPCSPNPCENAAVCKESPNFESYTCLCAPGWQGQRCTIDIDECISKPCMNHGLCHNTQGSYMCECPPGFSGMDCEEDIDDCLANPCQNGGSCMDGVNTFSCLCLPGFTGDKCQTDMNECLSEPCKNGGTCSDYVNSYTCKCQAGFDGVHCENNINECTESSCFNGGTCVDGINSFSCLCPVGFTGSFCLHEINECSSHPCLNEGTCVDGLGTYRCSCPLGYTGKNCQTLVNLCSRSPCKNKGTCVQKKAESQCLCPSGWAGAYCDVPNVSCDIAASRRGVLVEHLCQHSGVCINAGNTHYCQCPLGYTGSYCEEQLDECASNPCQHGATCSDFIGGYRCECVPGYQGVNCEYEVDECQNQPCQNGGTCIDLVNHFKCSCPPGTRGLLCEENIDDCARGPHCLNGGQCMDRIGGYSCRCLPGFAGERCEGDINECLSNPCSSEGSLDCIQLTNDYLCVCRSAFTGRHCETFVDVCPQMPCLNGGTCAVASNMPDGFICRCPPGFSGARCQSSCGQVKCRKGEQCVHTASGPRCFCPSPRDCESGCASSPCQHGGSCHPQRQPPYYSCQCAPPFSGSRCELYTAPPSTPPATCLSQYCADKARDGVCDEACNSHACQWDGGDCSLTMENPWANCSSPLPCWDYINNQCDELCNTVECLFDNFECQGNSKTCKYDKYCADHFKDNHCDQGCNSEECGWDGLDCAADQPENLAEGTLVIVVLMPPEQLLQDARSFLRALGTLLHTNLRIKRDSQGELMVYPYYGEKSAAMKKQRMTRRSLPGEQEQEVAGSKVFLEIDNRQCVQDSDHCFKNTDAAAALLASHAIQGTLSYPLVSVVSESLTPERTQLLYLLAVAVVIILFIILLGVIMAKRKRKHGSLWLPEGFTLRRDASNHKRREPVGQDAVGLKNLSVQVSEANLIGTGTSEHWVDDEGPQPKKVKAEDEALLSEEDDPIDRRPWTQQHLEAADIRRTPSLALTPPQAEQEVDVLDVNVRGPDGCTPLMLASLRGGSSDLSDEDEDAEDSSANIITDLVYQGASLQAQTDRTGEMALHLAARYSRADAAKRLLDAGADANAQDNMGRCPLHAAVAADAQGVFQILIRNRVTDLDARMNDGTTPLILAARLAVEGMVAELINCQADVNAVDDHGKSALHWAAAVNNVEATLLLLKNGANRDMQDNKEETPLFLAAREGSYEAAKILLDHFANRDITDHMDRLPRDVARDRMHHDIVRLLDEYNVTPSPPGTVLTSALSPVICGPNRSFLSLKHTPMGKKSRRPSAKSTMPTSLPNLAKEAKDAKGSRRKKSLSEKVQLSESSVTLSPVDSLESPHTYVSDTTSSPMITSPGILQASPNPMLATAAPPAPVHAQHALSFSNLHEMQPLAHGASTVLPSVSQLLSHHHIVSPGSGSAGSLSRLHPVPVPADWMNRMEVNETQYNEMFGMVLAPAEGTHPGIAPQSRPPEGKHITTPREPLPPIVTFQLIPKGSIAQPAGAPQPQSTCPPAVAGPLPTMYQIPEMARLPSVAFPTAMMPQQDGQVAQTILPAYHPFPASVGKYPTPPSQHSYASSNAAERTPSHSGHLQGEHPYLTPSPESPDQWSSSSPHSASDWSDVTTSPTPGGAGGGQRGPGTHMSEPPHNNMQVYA
# Sequence of Torsin-1A-interacting protein 2 (Homo sapiens) (Q8NFQ8 whole entry, looked up): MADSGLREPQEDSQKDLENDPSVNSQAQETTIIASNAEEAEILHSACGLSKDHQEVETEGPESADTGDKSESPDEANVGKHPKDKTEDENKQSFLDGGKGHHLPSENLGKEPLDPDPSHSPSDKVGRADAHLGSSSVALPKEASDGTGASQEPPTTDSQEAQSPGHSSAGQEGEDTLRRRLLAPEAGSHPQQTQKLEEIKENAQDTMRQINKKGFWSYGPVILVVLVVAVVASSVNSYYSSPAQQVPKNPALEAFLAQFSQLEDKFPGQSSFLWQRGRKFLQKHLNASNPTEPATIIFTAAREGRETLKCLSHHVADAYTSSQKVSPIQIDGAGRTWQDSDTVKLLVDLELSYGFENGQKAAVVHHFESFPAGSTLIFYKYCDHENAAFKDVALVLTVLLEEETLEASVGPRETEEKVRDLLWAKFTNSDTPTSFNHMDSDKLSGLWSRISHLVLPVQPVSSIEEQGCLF
Structure (SMILES),composite z-score [1],composite z-score [2],composite z-score [3],composite z-score [4],composite z-score [5],composite z-score [6],composite z-score [7],z-score [8],composite z-score [9],composite z-score [10],composite z-score [11],z-score [12],z-score [13],z-score [14],composite z-score [15],z-score [16],composite z-score [17],composite z-score [18],composite z-score [19],composite z-score [20]
COc1ccc(C(O)C2C=CC3C(=O)N(C)C(=O)C3N2Nc2ccc([N+](=O)[O-])cc2[N+](=O)[O-])cc1OCc1ccccc1 (stereo not given),-0.0125,0.216,0.258,0.975,1.6,0.875,1.27,0.37 (inactive),1.04,-0.0296,1.35,0.932 (inactive),1.01 (inactive),0.839 (inactive),2.96,-0.636 (inactive),0.468,0.0404,1.06,0.349
COCCOC(=O)N1C(=O)[C@@]2(c3cc(C#Cc4ccc(OC)cc4)ccc31)[C@H](C(=O)N1CCCCCCC1)[C@H]1C(=O)O[C@H](c3ccccc3)[C@H](c3ccccc3)N1[C@@H]2c1ccccc1OCCO,3.15,0.486,0.685,0.265,1.13,1.29,1.12,-0.575 (inactive),3.04,2.21,1.44,1.83 (inactive),1.44 (inactive),3.98 (inactive),3.66,-0.291 (inactive),1.63,1.91,1.12,1.02
NC(=O)N1C(=O)C2C(C1=O)C1C=C(CCCO)C2C(c2ccc(CN3CCCC3)cc2)N1Cc1cccc(OC(F)(F)F)c1 (stereo not given),-0.0367,0.145,0.028,0.173,0.185,-0.299,1.03,-0.0987 (inactive),0.0635,-0.0296,1.33,-1.11 (inactive),-2.67 (inactive),-2.1 (inactive),1.28,0.489 (inactive),0.0472,0.623,0.0057,-0.0286
O=C1c2ccccc2[C@@]2(Cc3ccccc3N(Cc3ccccc3)C2=O)[C@H](c2ccc(CO)cc2)N1Cc1ccccc1,0.55,-0.0642,-0.078,-0.221,-0.476,-0.605,-0.564,0.161 (inactive),-0.351,-0.0645,0.131,-0.82 (inactive),-0.678 (inactive),15.9 (active),0.118,-0.737 (inactive),-0.0321,-0.945,-1.15,-0.218
COCCOC(=O)N1C(=O)[C@@]2(c3ccccc31)[C@H](C(=O)N1CCCCCCC1)[C@H]1C(=O)O[C@H](c3ccccc3)[C@H](c3ccccc3)N1[C@@H]2c1ccc(O)cc1,3.89,1.42,0.904,0.559,1.08,1.59,1.15,-1.43 (inactive),3.43,3.37,1.53,-1.37 (inactive),-0.268 (inactive),1.63 (inactive),4.37,1.39 (inactive),1.75,1.11,1.09,1.15
COCCOC(=O)N1C(=O)[C@@]2(c3cc(C#CCCO)ccc31)[C@H](C(=O)N1CCc3cc(OC)c(OC)cc3C1)[C@H]1C(=O)O[C@H](c3ccccc3)[C@H](c3ccccc3)N1[C@@H]2c1ccccc1OCCO,-0.327,0.255,-0.0336,1,1.47,0.317,1.19,-0.742 (inactive),0.0205,-0.111,1.55,2.65 (inactive),1.65 (inactive),3.88 (inactive),2.81,0.156 (inactive),-0.0159,1.81,1.1,-0.0564
O=C1C2C=CC(C(O)c3cccc(O)c3)N(Nc3ccccc3F)C2C(=O)N1c1ccccc1 (stereo not given),0.0355,0.74,-0.0005,-0.0284,0.0745,0.445,0.218,2.18 (inactive),0.725,-0.437,0.788,-25 (active),-8.06 (active),-1.5 (inactive),1.88,1.94 (inactive),-0.192,-0.171,0.552,-0.13
COc1ccc(CC[C@H](O)c2cccc(OCC(=O)OC(C)(C)C)c2)cc1,-0.386,1.08,0.106,0.359,0.966,0.576,0.977,-0.0488 (inactive),0.736,0.136,1.55,-2.98 (inactive),-3.06 (inactive),28.1 (active),2.12,0.362 (inactive),0.165,0.956,1.09,0.0656
C/C=C/CN(C(=O)C#Cc1ccccc1)[C@H](CO[Si](C)(C)C(C)(C)C)c1ccccc1,0.15,0.183,-0.237,-0.77,-1.58,-0.339,-0.164,-3.24 (inactive),-0.967,-0.435,0.437,-0.185 (inactive),-0.463 (inactive),-0.177 (inactive),0.571,2.76 (inactive),-0.192,-1.01,-1.35,-0.595
CCCCC(=C=CC[C@@H](O)c1cccc(OCCO)c1)C[C@@H](O)COCc1ccccc1,-0.407,-0.323,-0.174,0.211,-0.546,0.679,-0.0821,-2.47 (inactive),-0.336,0.0053,0.554,-0.59 (inactive),-1.95 (inactive),-0.601 (inactive),0.866,1.84 (inactive),-0.274,-0.0311,-0.184,-0.188
